A selection: hits, their analogues and other compounds. The true share with any hit is near 18%.
DT40 TDP1 CPT = DT40-hTDP1 cell growth loss with CPT; AID 686979; chicken DT40 Tdp1-/-;hTDP1 cells + 20 nM CPT, ATP luminescence, 48 h; 420,000 tested, 12% active; Potency, µM (doses to about 46.2 µM), without a hit: top-dose activity change, negative = growth inhibition, most hits filed as inhibitors; further: nearly all actives have a fitted effect of over 55% in size
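Chicken DT40 Tdp1-/- cells stably complemented with human TDP1 were seeded at 400 cells/well in medium containing 20 nM camptothecin, exposed to pin-transferred compounds, and grown at 37 °C for at least 48 hr. Viability was read as ATP luminescence.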
TDP1 cell noCPT = qHTS for Inhibitors of human tyrosyl-DNA phosphodiesterase 1 (TDP1): qHTS in cells in absence of CPT; Potency, µM (top dose mostly 46.2 µM), for inactives: top-dose activity change, negative = growth inhibition, most hits filed as inhibitors; DT40 Tdp1-/- hTDP1 cells, no CPT, ATP luminescence, 48 h; AID 686978, 2013; 420,000 tested, 15% active; further: nearly all actives have a fitted effect of over 55% in size
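Luminescent ATP content (CellTiter-Glo) served as the growth readout. Knockout chicken DT40 cells expressing human TDP1 were exposed to compounds without camptothecin for a minimum 48 hr at 37 °C.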
TDP1 inh = blocks human tyrosyl-DNA phosphodiesterase 1; 350,000 tested, 0.28% active; recombinant TDP1, AlphaScreen DNA substrate cleavage; Potency, µM (highest dose often 130 µM), without a hit: at the top dose activity change, negative = inhibition, actives largely listed as inhibitors; AID 485290; Q9NUW8; further: nearly all actives have a fitted effect of over 40% in size
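Tdp1 1 nM final; 15 min RT w/ cpd; substrate 15 nM, 5 min; beads 10 ug/ml, 10 min; AlphaScreen read. Neg ctrl: no enzyme.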
VDR inh = blocks the human vitamin D receptor | AID 504847 | 400,000 tested, 0.93% active | Potency, µM, inactives show max response, negative = inhibition, usual class: inhibitors | VDR-SRC2-3 peptide fluorescence polarization, 2 h
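Fluorescence polarization assay of small-molecule disruption of VDR binding to coregulator peptide SRC2-3. Compounds and controls pin-transferred, then read after 2 h incubation at ambient room temperature.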
PLK1 PBD inh = PLK1 (human) polo-box domain binding inhibition; P53350; Plk1 PBD binding of FITC phosphopeptide, fluorescence polarization; Potency, µM, inactives show max response, negative = inhibition, usual class: inhibitors; 360,000 tested, 2.8% active; AID 720504; further: series mostly up to about 57 µM; nearly all actives have a fitted effect of over 65% in size
Target sequence (P53350 whole entry, looked up, the tested form may be a part): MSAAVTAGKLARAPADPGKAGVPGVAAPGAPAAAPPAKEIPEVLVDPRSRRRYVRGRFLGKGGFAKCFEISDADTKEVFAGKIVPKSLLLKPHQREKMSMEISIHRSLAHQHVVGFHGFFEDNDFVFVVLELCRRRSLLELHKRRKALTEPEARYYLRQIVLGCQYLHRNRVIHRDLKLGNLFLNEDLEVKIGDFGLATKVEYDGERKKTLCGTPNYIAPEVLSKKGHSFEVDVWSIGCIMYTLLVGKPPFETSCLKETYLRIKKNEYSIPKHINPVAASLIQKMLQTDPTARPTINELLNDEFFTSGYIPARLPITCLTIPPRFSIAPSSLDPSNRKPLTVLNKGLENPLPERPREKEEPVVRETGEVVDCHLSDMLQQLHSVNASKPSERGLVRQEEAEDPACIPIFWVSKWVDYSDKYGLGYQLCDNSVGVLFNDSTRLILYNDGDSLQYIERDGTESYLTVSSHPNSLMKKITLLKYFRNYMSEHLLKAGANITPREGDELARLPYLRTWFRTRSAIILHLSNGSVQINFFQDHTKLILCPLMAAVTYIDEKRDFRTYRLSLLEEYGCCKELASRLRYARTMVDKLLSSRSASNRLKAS
KAT2A inh = blocks human GCN5L2 histone acetyltransferase; Q92830; GCN5L2 HAT assay, ThioGlo1 CoA-SH fluorescence; Potency, µM (series often up to 58.9 µM), for the others: top-dose activity change, negative = inhibition, actives largely listed as inhibitors; 390,000 tested, 0.21% active; AID 504327
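GCN5L2 (20nM final) in 50mM HEPES, 0.1mM EDTA pH 7.5, 0.01% Tween-20 was preincubated 15 min at room temperature with compound, then given ThioGlo1 (50uM), H3(1-25) peptide (75uM) and acetyl-CoA (70uM); CoA-thiol fluorescence (Ex340/Em540) was read at 0 and 20 min.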
* hit, by the source's call; ? = inconclusive; · = no result shown; ! = not confirmed by another sample. The call rests on the fitted dose curve; in most records, active means well fitted curve in the direction sought with a large enough effect; inconclusive means small, poorly fitted or top-dose-only effect, or another doubt; inactive means no such curve, though single readings can be large; an effect the other way counts as inactive or inconclusive. On the % scale 0 is the no-effect control and ±100 the full control effect; potency means the concentration at half of the fitted maximal effect.

SMILES	DT40 TDP1 CPT	TDP1 cell noCPT	TDP1 inh	VDR inh	PLK1 PBD inh	KAT2A inh
CCOc1ccc(-c2c(C(=O)N/N=C/c3ccoc3)nnn2-c2nonc2N)cc1	-12%	15%	-3%	-9%	-12%	-3%
Cc1ccc(-n2nc3c(=O)n(CCCC(=O)N4CCC(C(N)=O)CC4)nc(C)c3c2C)cc1	6%	8%	3%	20%	7%	-1%
O=C1c2ccccc2/C(=C\c2ccc3[nH]ccc3c2)N1c1ccccc1	?	?	3%	10%	-9%	-7%
CN(C)S(=O)(=O)c1ccc(=S)[nH]c1	-9%	?	3%	-8%	24µM*	-14%
CCOC(=O)C1=C(COc2ccc(C)cc2)NC(=O)NC1c1cc(C)ccc1C (stereo not given)	23µM*	12µM*	0%	-5%	-10%	-10%
CCNC(=S)N1CCN(c2nc(CC)nc3sc4c(c23)CCCC4)CC1	?	?	·	-8%	-28%	0%
CCCc1nc(SCC(=O)N2CCCC2)c2ccccc2n1	-7%	?	6%	11%	-2%	6%
Cc1c2cnn(CC(=O)N3CCOCC3)c(=O)c2c(C)n1Cc1ccccc1F	-7%	-17%	·	?	-6%	?
CCOC(=O)c1c(NC(=O)c2ccccc2)sc2c(O)c(CN(CC)CC)ccc12	23µM*	18µM*	4%	8%	-6%	-12%
CC(=O)N[C@@H]1C(O[C@H]2O[C@H](C(=O)O)C(O)[C@H](O)[C@H]2O)[C@H](O)[C@@H](CO)O[C@H]1O[C@@H]1C(C(=O)O)O[C@@H](O[C@H]2[C@H](O)[C@@H](CO)OC(O)[C@@H]2NC(C)=O)[C@H](O)[C@H]1O (stereo not given in full)	-2%	21µM*	·	-4%	·	-7%
Fc1ccccc1Nc1c2c(nc3ccccc13)CCC2	?	21µM*	4%	-7%	·	-1%
COc1cccc(-c2nc(SCC(=O)Nc3ccc4c(c3)OCCO4)c(-c3ccccc3)[nH]2)c1	23µM*	18µM*	12%	4%	·	-13%
Cc1ccccc1NC(=O)N1CCc2c(sc3c2CCCC3)C1c1ccccc1 (stereo not given)	?	?	-4%	4%	·	-17%
Cc1cc2c(cc1S(=O)(=O)NCc1ccccc1)OCC(=O)N2	5%	-4%	1%	8%	-2%	25µM*!
O=C1CC2c3ccccc3CCN2C(=O)CN1Cc1ccccc1 (stereo not given)	-10%	-3%	·	·	1%	·
COc1cc2c(cc1NC(=O)c1cc(-c3ccncc3)nc3ccccc13)oc1ccccc12	21µM*	?	3%	-10%	5%	-17%
COc1ccc(CN(C)CC(=O)Nc2cccc(S(=O)(=O)N(C)c3ccccc3)c2)c(OC)c1	?	?	2%	-10%	0%	-9%
COc1ccc2[nH]c(=O)c(CN(Cc3cccs3)C(=S)Nc3cccc(C)c3)cc2c1	21µM*	13µM*	3%	-4%	-4%	-21%
CCN1CCN(c2cc(C)c3cc(NC(=O)/C=C/c4cccc(Cl)c4)ccc3n2)CC1	5.2µM*	-7%	6%	26%	·	-8%
O=S(=O)(Nc1ncccn1)c1ccc(Cl)cc1	-2%	15%	·	-5%	-5%	0%
CC1(Cc2ccc(F)c(Cl)c2)C(=O)Nc2c(Cl)cccc21 (stereo not given)	?	16µM*	·	·	-7%	·
CC(=O)c1ccc(NC(=O)c2cn(C)c(=O)c3ccccc23)cc1	?	?	9%	1%	2%	-3%
C/C(Cn1nnc2ccccc21)=N\NC(=O)c1cccc(Br)c1	-2%	-1%	8%	1%	-5%	-4%
COc1ccc(CCNC(=O)c2ccc(Cn3c(=O)c4ccccc4n(Cc4cccc(F)c4)c3=O)cc2)cc1OC	16µM*	16µM*	-2%	-1%	·	-6%

Screening data (PubChem)
